Out of some 3,200 compounds screened, about 300 (9.4%) showed activity. Only a selection was taken, and actives are over-represented in it overall. Unmarked numbers belong to inactive results.
Tested on: A673/TR/shEF
Assay: cell viability (LOESS-normalised, relative to median of negative controls) (log2 ratio); higher = more viable cells (less compound effect), active = hit call of the paper (over 3 MAD below the median)
Settings: treatment time: 72 h
How it was run: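 For three days, A673/TR/shEF Ewing sarcoma cells in 384-well plates (1,500 per well) were treated with library compounds at two or more concentrations or with DMSO controls, after doxycycline had been added or withheld 24 h beforehand to induce EWS-FLI1 shRNA knockdown. Viability was read by CellTiter-Glo luminescence on an Envision reader. The data were LOESS-corrected per plate, divided by the median of negative controls and log2-transformed.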

[1] = 0.25 µM, library screen: screen1, EWS-FLI1 expression: high (no doxycycline)
[2] = 0.25 µM, library screen: screen1, EWS-FLI1 expression: low (doxycycline-induced shRNA knockdown)
[3] = 2.5 µM, library screen: screen1, EWS-FLI1 expression: high (no doxycycline)
[4] = 2.5 µM, library screen: screen1, EWS-FLI1 expression: low (doxycycline-induced shRNA knockdown)
[5] = 0.25 µM, library screen: screen2, EWS-FLI1 expression: high (no doxycycline)
[6] = 0.25 µM, library screen: screen2, EWS-FLI1 expression: low (doxycycline-induced shRNA knockdown)
[7] = 2.5 µM, library screen: screen2, EWS-FLI1 expression: high (no doxycycline)
[8] = 2.5 µM, library screen: screen2, EWS-FLI1 expression: low (doxycycline-induced shRNA knockdown)
[9] = 0.103 µM, library screen: screen3, EWS-FLI1 expression: high (no doxycycline)
[10] = 0.103 µM, library screen: screen3, EWS-FLI1 expression: low (doxycycline-induced shRNA knockdown)
[11] = 0.308 µM, library screen: screen3, EWS-FLI1 expression: high (no doxycycline)
[12] = 0.308 µM, library screen: screen3, EWS-FLI1 expression: low (doxycycline-induced shRNA knockdown)
[13] = 0.926 µM, library screen: screen3, EWS-FLI1 expression: high (no doxycycline)
[14] = 0.926 µM, library screen: screen3, EWS-FLI1 expression: low (doxycycline-induced shRNA knockdown)
[15] = 2.8 µM, library screen: screen3, EWS-FLI1 expression: high (no doxycycline)
[16] = 2.8 µM, library screen: screen3, EWS-FLI1 expression: low (doxycycline-induced shRNA knockdown)
[17] = 8.3 µM, library screen: screen3, EWS-FLI1 expression: high (no doxycycline)
[18] = 8.3 µM, library screen: screen3, EWS-FLI1 expression: low (doxycycline-induced shRNA knockdown)
[19] = 25 µM, library screen: screen3, EWS-FLI1 expression: high (no doxycycline)
[20] = 25 µM, library screen: screen3, EWS-FLI1 expression: low (doxycycline-induced shRNA knockdown)

## O=C(NC(=S)Nc1ncc(Br)cc1Br)c1cccs1
[1]
  cell viability (log2): 0.112
[2]
  cell viability (log2): -0.086
[3]
  cell viability (log2): 0.132
[4]
  cell viability (log2): 0.0575

## COc1c(Cl)ccc(Cl)c1C(=O)O
[1]
  cell viability (log2): 0.0938
[2]
  cell viability (log2): 0.128
[3]
  cell viability (log2): 0.0992
[4]
  cell viability (log2): 0.17

## CC(=O)O[C@H]1CC[C@]2(C)C3=CC(=O)[C@@]4(C)C(C[C@@H]5OC6(OCC(C)CC6Br)[C@@H](C)[C@@H]54)C3CC[C@H]2C1 (some centres undefined)
[1]
  cell viability (log2): 0.0329
[2]
  cell viability (log2): 0.0911
[3]
  cell viability (log2): 0.172
[4]
  cell viability (log2): 0.139

## CC(C)(C)OC(=O)C(C)(N)c1ccc(Cl)cc1 (centres undefined)
[5]
  cell viability (log2): 0.157
[6]
  cell viability (log2): 0.0841
[7]
  cell viability (log2): 0.151
[8]
  cell viability (log2): 0.141

## CCN(CCO)CCCOc1ccc2c(Nc3cc(CC(=O)Nc4cccc(F)c4)[nH]n3)ncnc2c1
[9]
  cell viability (log2): -0.49 (active)
[10]
  cell viability (log2): -0.0648
[11]
  cell viability (log2): -0.395 (active)
[12]
  cell viability (log2): -0.00388
[13]
  cell viability (log2): -0.452 (active)
[14]
  cell viability (log2): -0.0458
[15]
  cell viability (log2): -0.473 (active)
[16]
  cell viability (log2): -0.112 (active)
[17]
  cell viability (log2): -0.446 (active)
[18]
  cell viability (log2): -0.0257
[19]
  cell viability (log2): -0.681 (active)
[20]
  cell viability (log2): -0.0482

## C#Cc1cccc(Nc2ncnc3cc(OCCOC)c(OCCO)cc23)c1
[9]
  cell viability (log2): -0.021
[10]
  cell viability (log2): 0.0228
[11]
  cell viability (log2): -0.00557
[12]
  cell viability (log2): 0.0307
[13]
  cell viability (log2): -0.00846
[14]
  cell viability (log2): 0.063
[15]
  cell viability (log2): 0.0648
[16]
  cell viability (log2): 0.0201
[17]
  cell viability (log2): -0.0295
[18]
  cell viability (log2): 0.0604
[19]
  cell viability (log2): -0.0784
[20]
  cell viability (log2): -0.0862

## O=C(CSc1nc2ccccc2[nH]1)c1ccc(OC(F)F)cc1
[1]
  cell viability (log2): 0.0646
[2]
  cell viability (log2): 0.0338
[3]
  cell viability (log2): 0.169
[4]
  cell viability (log2): -0.104

## CN1CCN(CC(=O)N2c3ccccc3Sc3ccccc32)CC1
[1]
  cell viability (log2): 0.172
[2]
  cell viability (log2): 0.134
[3]
  cell viability (log2): 0.173
[4]
  cell viability (log2): 0.343

## CNC(=O)c1c(F)cccc1Nc1nc(Nc2cc3c(cc2OC)CCN3C(=O)CN(C)C)nc2[nH]ccc12
[9]
  cell viability (log2): -0.00474
[10]
  cell viability (log2): 0.0229
[11]
  cell viability (log2): -0.215 (active)
[12]
  cell viability (log2): -0.0133
[13]
  cell viability (log2): -0.468 (active)
[14]
  cell viability (log2): -0.047
[15]
  cell viability (log2): -0.729 (active)
[16]
  cell viability (log2): -0.119 (active)
[17]
  cell viability (log2): -0.785 (active)
[18]
  cell viability (log2): -0.103 (active)
[19]
  cell viability (log2): -1.04 (active)
[20]
  cell viability (log2): -0.185 (active)

## CCOC(=O)C1=C(C)N=C2SC(C)C(=O)N2C1c1ccc(OC)cc1 (centres undefined)
[1]
  cell viability (log2): 0.148
[2]
  cell viability (log2): 0.0319
[3]
  cell viability (log2): 0.107
[4]
  cell viability (log2): 0.0438

## NC(C(=O)O)c1cccc(O)c1 (centres undefined)
[5]
  cell viability (log2): 0.144
[6]
  cell viability (log2): 0.0441
[7]
  cell viability (log2): 0.145
[8]
  cell viability (log2): 0.0975

## C[C@@H]1CC[C@@]23CCC4(C)[C@@](C=CC5[C@@]6(C)CC[C@H](O)C(C)(C)C6CC[C@]54C)(OC2=O)C3[C@H]1C (some centres undefined)
[1]
  cell viability (log2): 0.00363
[2]
  cell viability (log2): -0.0167
[3]
  cell viability (log2): 0.0828
[4]
  cell viability (log2): -0.0285

## COCCOC(=O)C1=C(C)NC(=S)NC1c1ccccc1 (centres undefined)
[1]
  cell viability (log2): 0.0342
[2]
  cell viability (log2): 0.00808
[3]
  cell viability (log2): 0.0869
[4]
  cell viability (log2): 0.0951

## C=C(C)C1Cc2c(cc3oc(CO)cc(=O)c3c2O)O1 (centres undefined)
[1]
  cell viability (log2): 0.0482
[2]
  cell viability (log2): -0.012
[3]
  cell viability (log2): 0.067
[4]
  cell viability (log2): 0.013

## CC[C@@]1(O)C(=O)OCc2c1cc1n(c2=O)Cc2cc3cc(O)ccc3nc2-1
[1]
  cell viability (log2): -1.78 (active)
[2]
  cell viability (log2): -0.267 (active)
[3]
  cell viability (log2): -4.23 (active)
[4]
  cell viability (log2): -1.06 (active)

## CC[C@@]1(O)C(=O)OCc2c1cc1n(c2=O)Cc2cc3c(CN(C)C)c(O)ccc3nc2-1
[9]
  cell viability (log2): -0.373 (active)
[10]
  cell viability (log2): -0.0171
[11]
  cell viability (log2): -1.79 (active)
[12]
  cell viability (log2): -0.321 (active)
[13]
  cell viability (log2): -2.4 (active)
[14]
  cell viability (log2): -0.459 (active)
[15]
  cell viability (log2): -3.72 (active)
[16]
  cell viability (log2): -0.844 (active)
[17]
  cell viability (log2): -4.21 (active)
[18]
  cell viability (log2): -1.11 (active)
[19]
  cell viability (log2): -4.26 (active)
[20]
  cell viability (log2): -1.44 (active)

## CCc1c2c(nc3ccc(OC(=O)N4CCC(N5CCCCC5)CC4)cc13)-c1cc3c(c(=O)n1C2)COC(=O)[C@]3(O)CC
[9]
  cell viability (log2): 0.00275
[10]
  cell viability (log2): 0.0626
[11]
  cell viability (log2): -0.0633
[12]
  cell viability (log2): 0.00509
[13]
  cell viability (log2): -0.241 (active)
[14]
  cell viability (log2): 0.026
[15]
  cell viability (log2): -1.31 (active)
[16]
  cell viability (log2): -0.173 (active)
[17]
  cell viability (log2): -1.95 (active)
[18]
  cell viability (log2): -0.414 (active)
[19]
  cell viability (log2): -2.57 (active)
[20]
  cell viability (log2): -0.647 (active)

## C=CC(C)(O)CC/C=C(\C)CCC=C(C)C (centres undefined)
[1]
  cell viability (log2): 0.0873
[2]
  cell viability (log2): 0.0984
[3]
  cell viability (log2): 0.22
[4]
  cell viability (log2): 0.113

## COc1cc(OC)c(C2NC(=S)NC(C)=C2C(=O)Nc2ccccc2Cl)cc1OC (centres undefined)
[1]
  cell viability (log2): 0.0713
[2]
  cell viability (log2): 0.0952
[3]
  cell viability (log2): 0.0303
[4]
  cell viability (log2): 0.0128

## CC(C)C[C@H](NC(=O)OCC1c2ccccc2-c2ccccc21)C(=O)O
[1]
  cell viability (log2): 0.0635
[2]
  cell viability (log2): 0.0579
[3]
  cell viability (log2): 0.116
[4]
  cell viability (log2): -0.00318

## CC(C)CCCC(C)C1CCC2C3CCC4CC(=O)CCC4(C)C3CCC12C (centres undefined)
[1]
  cell viability (log2): 0.027
[2]
  cell viability (log2): 0.0292
[3]
  cell viability (log2): 0.169
[4]
  cell viability (log2): 0.017
